The source made the active and inactive calls. How the source made its calls: active means hit-call score of the fitted dose curve at least 0.9, where 1 is the maximum; inactive means score below 0.9.

Assay [1] in a line: BSK_CASM3C_Proliferation: Cell Proliferation Assessment in the BioMAP Diversity Plus: CASM3C Assay (AID 2283047).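 Further: sulforhodamine B total protein stain as relative cell number at 560 nm; sub-confluent cells exposed 48 h before staining; fitted both ways against DMSO so gain or loss of cell number.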 The note with it: primary human coronary artery smooth muscle cells.
Read-out in assay [2]: Monokine induced gamma interferon (MIG), CXCL9 (gene 4283)
Kind of assay: BSK_CASM3C_MIG: BioMAP Diversity Plus: CASM3C Assay for Monokine induced gamma interferon (MIG) Biomarker Activity (AID 2283048).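 Further: MIG protein level measured by ELISA.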 Particulars: primary human coronary artery smooth muscle cells; actives raise or lower the signal.

Read-out in assay [3]: serum amyloid A (SAA), SAA1 (gene 6288)
Kind of assay: BSK_CASM3C_SAA: BioMAP Diversity Plus: CASM3C Assay for serum amyloid A (SAA) Biomarker Activity (AID 2283049).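 Further: SAA protein level quantified by ELISA.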 The note with it: primary human coronary artery smooth muscle cells; actives raise or lower the signal.

A short description of assay [4]: BSK_CASM3C_SRB: Viability Assessment in the BioMAP Diversity Plus: CASM3C Assay (AID 2283050).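 Further: total protein by SRB staining as cytotoxicity measure in parallel cultures; cells exposed to compound for 24 h.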 Particulars: primary human coronary artery smooth muscle cells.
Read-out in assay [5]: Thrombomodulin, THBD (gene 7056)
Kind of assay: BSK_CASM3C_Thrombomodulin: BioMAP Diversity Plus: CASM3C Assay for Thrombomodulin Biomarker Activity (AID 2283051).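 Further: thrombomodulin protein level measured by ELISA 24 h after dosing.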 The note with it: primary human coronary artery smooth muscle cells; actives raise or lower the signal.

Read-out in assay [6]: Tissue Factor, F3 (gene 2152)
Kind of assay: BSK_CASM3C_TissueFactor: BioMAP Diversity Plus: CASM3C Assay for Tissue Factor Biomarker Activity (AID 2283052).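 Further: cell surface tissue factor protein level read by ELISA.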 The note with it: primary human coronary artery smooth muscle cells; actives raise or lower the signal.

Read-out in assay [7]: Interferon-gamma inducible Protein 10 (IP10), CXCL10 (gene 3627)
The assay is described as follows: BSK_hDFCGF_IP10: BioMAP Diversity Plus: hDFCGF Assay for Interferon-gamma inducible Protein 10 (IP10) Biomarker Activity (AID 2283053). The note with it: primary human foreskin fibroblasts; actives raise or lower the signal. In a few lines:
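ELISA quantification of IP-10 after a 24 h chemical exposure of human dermal foreskin fibroblast primary cultures. Both increases and decreases versus DMSO fitted.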

Read-out in assay [8]: Urokinase-type plasminogen activator receptor (uPAR), PLAUR (gene 5329)
Kind of assay: BSK_CASM3C_uPAR: BioMAP Diversity Plus: CASM3C Assay for Urokinase-type plasminogen activator receptor (uPAR) Biomarker Activity (AID 2283054).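 Further: cell-surface uPAR protein level quantified by ELISA.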 Particulars: primary human coronary artery smooth muscle cells; actives raise or lower the signal.

Read-out in assay [9]: Vascular cell adhesion molecule 1 (VCAM1), VCAM1 (gene 7412)
The assay is described as follows: BSK_CASM3C_VCAM1: BioMAP Diversity Plus: CASM3C Assay for Vascular cell adhesion molecule 1 (VCAM1) Biomarker Activity (AID 2283055).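 Further: VCAM-1 protein level quantified by ELISA on the cells.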 The note with it: primary human coronary artery smooth muscle cells; actives raise or lower the signal.

Read-out in assay [10]: Collagen III, COL3A1 (gene 1281)
Kind of assay: BSK_hDFCGF_CollagenIII: BioMAP Diversity Plus: hDFCGF Assay for Collagen III Biomarker Activity (AID 2283056). The note with it: primary human foreskin fibroblasts; actives raise or lower the signal. In a few lines:
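ELISA read-out of collagen III from human skin fibroblast cultures sampled 24 h post-dosing. Values were derived by bidirectional fitting relative to the DMSO vehicle control.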

Turning to `COC(=O)CCCC(=O)OC`, the outcome in [1], in assay [2], in assay [3], in [4], in assay [5] and in [6] was inactive. In addition, the outcome in [7], in assay [8], in [9] and in [10] was inactive.

`Cc1cc(SC2=C(O)C[C@@](CCc3ccc(N)cc3)(C(C)C)OC2=O)c(C(C)(C)C)cc1CO`: the result in assay [1], in [2], in [3], in [4], in [5] and in [6] was inactive. Besides, the result in [7], in assay [8], in assay [9] and in [10] was inactive.

A word on the AC50: it is the concentration at which the activity in the assay is half-maximal. `COc1ccc(C(=O)Nc2nc3ccccc3c(NCc3ccccc3)c2C#N)cc1`: the outcome in [1], in [2], in assay [3], in assay [4], in assay [5] and in [6] was inactive. Besides, the result in assay [7], in assay [8] and in assay [9] was inactive. In addition, in assay [10], the AC50 was 2.8 µM (active).

For the compound `c1ccc2occc2c1`, the result in assay [1], in assay [2], in [3], in assay [4], in assay [5] and in assay [6] was inactive. Also, the result in [7], in [8], in [9] and in [10] was inactive.

Regarding `Cc1c(C)c2c(c(C)c1O)CCC(C)(COc1ccc(CC3SC(=O)NC3=O)cc1)O2` (stereo not given), the half-maximal activity concentration (AC50) is 6.88 µM (active) in [1], 5.08 µM (active) in assay [5], 9.98 µM (active) in assay [7] and 12 µM (active) in [10]. Moreover, the result in assay [2], in assay [3], in [4], in assay [6], in assay [8] and in [9] was inactive.

Take `C/C=C/c1ccc(OC)cc1`: the outcome in assay [1], in assay [2], in [3], in assay [4], in [5] and in assay [6] was inactive. The result in assay [7], in assay [8], in assay [9] and in [10] was inactive.

Consider `Cn1cnc2c1c(=O)[nH]c(=O)n2C`, for which the result in assay [1], in [2], in [3], in assay [4], in assay [5] and in assay [6] was inactive. In addition, the result in assay [7], in [8], in [9] and in assay [10] was inactive.

`CC(=O)[C@@]1(O)CC[C@H]2[C@@H]3CCC4=CC(=O)CC[C@]4(C)[C@H]3CC[C@@]21C`: the result in [1], in assay [2], in assay [3], in assay [4], in [5] and in assay [6] was inactive. In addition, the result in [7], in assay [8], in [9] and in assay [10] was inactive.

Take `NC(=Nc1ccccc1)Nc1ccccc1`: the result in [1], in [2], in assay [3], in assay [4], in [5] and in assay [6] was inactive. Besides, the result in [7], in assay [8], in assay [9] and in assay [10] was inactive.

Turning to `O=C(N[C@@H](c1ccccc1)[C@@H]1CCCCN1)c1cccc(C(F)(F)F)c1Cl`, the AC50 in assay [1] was 30.3 µM (active); in [4], 30.9 µM (active); in assay [7], 10.5 µM (active). The outcome in assay [2], in assay [3], in assay [5], in assay [6], in [8] and in [9] was inactive. In assay [10], the outcome was inactive.

Turning to `O=C1O[C@H]([C@H](O)CO)C(O)=C1O`, the outcome in [1], in [2], in assay [3], in [4], in assay [5] and in [6] was inactive. Moreover, the result in [7], in assay [8], in assay [9] and in assay [10] was inactive.

In the case of `NC1CCCCC1`, the result in assay [1], in [2], in assay [3], in assay [4], in assay [5] and in [6] was inactive. Moreover, the outcome in [7], in assay [8], in [9] and in assay [10] was inactive.

With `CCN(CC)CCOc1ccc(C(=C(Cl)c2ccccc2)c2ccccc2)cc1`, the AC50 in assay [1] was 15 µM (active); in [2], 31.5 µM (active); in assay [3] it was 25.9 µM (active); in assay [4], 28 µM (active); in assay [6], 31.8 µM (active); in [7], 14.4 µM (active). Also, the AC50 in assay [8] is 31.1 µM (active); in assay [9], 31.6 µM (active); in [10] it was 12.1 µM (active). Moreover, the result in assay [5] was inactive.

In the case of `C#CC(O)C(CC)CCCC` (stereo not given), in [1], the AC50 is 37 µM (active). In addition, the result in assay [2], in assay [3], in assay [4], in assay [5], in assay [6] and in assay [7] was inactive. For the same compound, the result in [8], in [9] and in assay [10] was inactive.

With `O=C(NS(=O)(=O)/C=C/c1cccs1)c1ccc(F)cc1Br`, the AC50 in assay [1] is 5.22 µM (active); in assay [6] it was 0.061 µM (active); in assay [7], 30.9 µM (active). The result in assay [2], in assay [3], in [4], in [5], in assay [8] and in assay [9] was inactive. In addition, the outcome in assay [10] was inactive.

For the compound `CCCCCCCCCC[N+](C)(C)[O-]`, the outcome in assay [1], in assay [2], in assay [3], in assay [4], in assay [5] and in assay [6] was inactive. Besides, the result in assay [7], in [8], in [9] and in assay [10] was inactive.

Consider `C=CCc1ccc(OC)c(OC)c1`, for which the outcome in assay [1], in [2], in assay [3], in assay [4], in assay [5] and in [6] was inactive. Further, the result in assay [7], in assay [8], in assay [9] and in assay [10] was inactive.

For the compound `CC(N)=O`, the result in assay [1], in assay [2], in assay [3], in [4], in assay [5] and in assay [6] was inactive. Further, the outcome in assay [7], in [8], in assay [9] and in assay [10] was inactive.

Turning to `Cc1cn([C@H]2C=C[C@@H](CO)O2)c(=O)[nH]c1=O`, the outcome in [1], in assay [2], in [3], in assay [4], in assay [5] and in [6] was inactive. Also, the outcome in assay [7], in [8], in assay [9] and in [10] was inactive.

In the case of `CC(COCC(C)OC(=O)c1ccccc1)OC(=O)c1ccccc1` (stereo not given), the result in assay [1], in assay [2], in assay [3], in [4], in [5] and in [6] was inactive. Besides, the outcome in [7], in assay [8], in assay [9] and in assay [10] was inactive.

Regarding `C=CCCCCCCCCCCCC`, the result in assay [1], in assay [2], in assay [3], in assay [4], in assay [5] and in assay [6] was inactive. Besides, the outcome in assay [7], in assay [8], in [9] and in assay [10] was inactive.

Regarding `CC(C)c1cccc(C(C)C)c1NC(=O)NS(=O)(=O)c1cc(C(C)(C)O)co1`, the result in assay [1], in [2], in assay [3], in assay [4], in [5] and in assay [6] was inactive. Moreover, the outcome in assay [7], in assay [8], in assay [9] and in assay [10] was inactive.

For the compound `CC1=C(C)S(=O)(=O)CCS1(=O)=O`, the outcome in [1], in [2], in [3], in [4], in assay [5] and in assay [6] was inactive. The outcome in assay [7], in assay [8], in [9] and in [10] was inactive.

Turning to `COc1ccc(OC(F)(F)F)cc1CN[C@H]1CCCN[C@H]1c1ccccc1`, the AC50 was 29.6 µM (active) in assay [1] and 15 µM (active) in [4]. For the same compound, the outcome in assay [2], in assay [3], in assay [5], in [6], in [7] and in assay [8] was inactive. The result in [9] and in assay [10] was inactive.

With `CCCCCCCCCCCCCCOS(=O)(=O)O`, the outcome in assay [1], in assay [2], in [3], in [4], in assay [5] and in assay [6] was inactive. Moreover, the result in assay [8] and in assay [9] was inactive. For the same compound, the AC50 was 8.52 µM (active) in [7] and 7.78 µM (active) in [10].

Take `CCc1nc(N)nc(N)c1-c1ccc(Cl)cc1`: the result in assay [1], in assay [2], in assay [3], in assay [4], in [5] and in assay [6] was inactive. The result in assay [7], in assay [8], in assay [9] and in assay [10] was inactive.

For `OCC(CO)n1cnc(-c2ccc(F)cc2)c1-c1ccnc(Oc2ccccc2)n1`, the result in [1], in assay [2], in [3], in [4], in [5] and in assay [6] was inactive. In addition, the outcome in assay [7], in assay [8] and in assay [10] was inactive. Besides, in assay [9], the half-maximal activity concentration (AC50) was 2.33 µM (active).

As to `CCCCCCC(C=O)=Cc1ccccc1`, the AC50 in assay [1] is 30.9 µM (active); in assay [7], 32.6 µM (active); in assay [10], 30.1 µM (active). Further, the result in assay [2], in [3], in [4], in [5], in assay [6] and in assay [8] was inactive. Besides, the outcome in assay [9] was inactive.

For `S=c1[nH]c2ccccc2s1`, the outcome in assay [1], in [2], in assay [3], in assay [4], in assay [6] and in assay [7] was inactive. Besides, the result in [8] and in assay [9] was inactive. Also, the AC50 in assay [5] was 8.08 µM (active); in assay [10], 6.58 µM (active).

Source of the values: PubChem BioAssay (EPA / NIEHS).
